The structures appear in SMILES notation. Results filed as inconclusive are left out. Calls of active or inactive are those of the source.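 Rule for the calls, unless noted: active = normalized viability below 100% at a tested concentration; inactive = the rest.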

Consider four molecules from PubChem BioAssay.

Experiment [1] in a line: growth inhibition of DIPG glioma cells, dose response, cell-based, SU-DIPG-XVII, MIPE5.0, CellTiter-Glo, qHTS (AID 1347060; cut-off not given, nearly all actives have AC50 up to about 26 µM;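 for AC50: cells exposed to compound for 48 hours before viability readout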). The following applies: SU-DIPG-XVII viability, CellTiter-Glo ATP luminescence.
A short description of experiment [2]: growth inhibition of DIPG glioma cells, dose response, cell-based, JHH-DIPG-1, MIPE4.0, CellTiter-Glo, qHTS (AID 1347062; cut-off not given, nearly all actives have AC50 up to about 27 µM;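 for AC50: cells exposed to compound for two days before readout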). The following applies: JHH-DIPG-1 viability, CellTiter-Glo ATP luminescence.
A short description of experiment [3]: growth inhibition of DIPG glioma cells, dose response, cell-based, SU-DIPG-IV, MIPE4.0, CellTiter-Glo, qHTS (AID 1347063; cut-off not given, nearly all actives have AC50 up to about 30 µM;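 note: compound exposure lasted 48 hours before the viability readout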). As to conditions: SU-DIPG-IV viability, CellTiter-Glo ATP luminescence. (In ATP-based viability assays light output follows the ATP content of the culture.)
Experiment [4] is described as follows: growth inhibition of DIPG glioma cells, dose response, cell-based, SU-DIPG-XIII, MIPE5.0, CellTiter-Glo, qHTS (AID 1347064; cut-off not given, nearly all actives have AC50 up to about 23 µM;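 for AC50: cells exposed to compound for 48 hours before the viability read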). As to conditions: SU-DIPG-XIII viability, CellTiter-Glo ATP luminescence.
Experiment [5] is described as follows: viability loss in pontine glioma line – cell-based, SU-DIPG-XXV, MIPE5.0, CellTiter-Glo, qHTS, dose response (AID 1347065; cut-off not given, nearly all actives have AC50 up to about 26 µM;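 note: cells exposed to compound for 48 hours before ATP readout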). The following applies: CellTiter-Glo ATP luminescence.
Experiment [6] can be described thus: SU-DIPG-VI glioma cell viability, MIPE4.0 library, CellTiter-Glo luminescence, qHTS (AID 1347066; cut-off not given, nearly all actives have AC50 up to about 30 µM;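 note: cells exposed to compound for 48 hours before readout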). As to conditions: CellTiter-Glo ATP luminescence.
Experiment [7] is described as follows: JHH-DIPG-1 glioma cell viability, MIPE5.0 library, CellTiter-Glo luminescence, qHTS (AID 1347067; cut-off not given, nearly all actives have AC50 up to about 26 µM;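 note: cells exposed to compound for 48 hours before readout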). As to conditions: JHH-DIPG-1 glioma viability, CellTiter-Glo ATP luminescence.
Experiment [8] in a line: SU-DIPG-XXV glioma cell viability, MIPE5.0 library, qHTS (AID 1347068; cut-off not given, nearly all actives have IC50 up to about 30 µM;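 for IC50: cells exposed to compound for 48 hours before viability readout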). A general note: Quantitative high-throughput screening tests each substance at several concentrations.
Experiment [9] is described as follows: sensitizers of A549 cells to miR-34 induction, primary screen, imaging, A549 dox-inducible miR-34, nuclei and caspase counts (AID 1347080;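 active = compounds whose cell count with miR-34 switched on is under 0.7 times the count with it off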). The following applies: A549 miR-34 inducible, Hoechst nuclei count, 48 h.
Experiment [10] is described as follows: survival rescue of mitochondrial mutant cells in low glucose, primary screen, MELAS cybrids, Rieske KO mouse fibroblasts, CellTiter-Glo (AID 1508586;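 active = mean z-score across replicates of 1.96 or higher in either the MELAS or the Rieske mutant cell line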;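 note: z relative to plate mean and SD of compound and empty wells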).
The nature of experiment [11]: modifiers of HSF1 nuclear foci, imaging, Selleck Cancer Library (AID 1347162; in the data active = plate-normalised HSF1 focus index below about 0.46). As to conditions: human cells, at 10 µM; SSMD: measured here: HSF1 foci SSMD mean; cell count: measured here: cell number; plate-normalised HSF1 focus index: stronger effect = lower value.
Experiment [12] can be described thus: ovarian cancer cell viability with rucaparib, profiling panel, oncology-focused library, rucaparib conditional (AID 1508598). The following applies: patient-derived ovarian cancer cells, CellTiter-Glo viability, 144 h, stronger effect = lower value.
[13] abbreviates: stronger effect = lower value, cell number ratio, induced over uninduced.
The mark [14] stands for this setting: measured here: relative caspase fold change +Dox/-Dox.
The mark [15] stands for this setting: measured here: total cells with miR-34 induction, stronger effect = lower value.
Where [16] appears, read: measured here: total cells without miR-34 induction.
Setting [17] is: MELAS cybrid survival, CellTiter-Glo 48 h, stronger effect = higher value.
[18] abbreviates: Rieske KO mouse fibroblast survival, CellTiter-Glo 72 h.

With `CCCCOc1ccc(C(=O)Nc2ccc(F)cc2F)cc1`, the molecule was classed as inactive in experiment [1], in experiment [2], in experiment [3], in experiment [4], in experiment [5] and in experiment [6]. Further, the call in [7] and in experiment [8] was inactive. Also, the results for the fold change in [9] (setting [13]) and in experiment [9] (setting [14]) were 0.889 (inactive) and 0.917, respectively. For the same molecule, the cell count was determined as 9070 in [9] (setting [15]) and 10200 in [9] (setting [16]). For the same molecule, the values for the z-score in experiment [10] (setting [17]) and in experiment [10] (setting [18]) were -0.373 (inactive) and 0.589, respectively.
For `NS(=O)(=O)c1cccc2c1C(=O)c1cccc(O)c1C2=O`, the concentration at half-maximal activity (AC50) (commonly the concentration giving half of the maximal activity seen) in experiment [1] was 2350 nM (active); in [2] it was 1180 nM (active); in experiment [3], 332 nM (active); in experiment [4] it was 1180 nM (active); in experiment [5], 1860 nM (active); in experiment [6], 526 nM (active). Besides, in experiment [7], the AC50 is 2090 nM (active). Moreover, in experiment [8], the IC50 (usually the point on the concentration scale where inhibition reaches its midpoint) is 9340 nM (active).
In the case of `Cn1cnc(=N)c2[nH]cnc21`, the outcome in experiment [1], in experiment [4], in experiment [5], in experiment [7] and in [8] was inactive. The figures for the AC50 in [2], in [3] and in [6] were 4690 nM (active), 4690 nM (active) and 235 nM (active), respectively. The fold change in experiment [9] (setting [13]) is 0.904 (inactive); in [9] (setting [14]) it was 0.712. Moreover, the cell count was 9400 in experiment [9] (setting [15]), 10400 in [9] (setting [16]) and 7250 in experiment [11]. For the same molecule, the SSMD in experiment [11] stood at 2.26. The plate-normalised HSF1 focus index in experiment [11] was 1.08 (inactive). Also, the figures for the z-score in experiment [10] (setting [17]) and in experiment [10] (setting [18]) were -0.304 (inactive) and -0.808, respectively. The viability (as a rule, a read-out of living cells in per cent, often relative to untreated cells) is 112% (inactive) in experiment [12] (at 0.000305 µM, OCI-C5x cells, with rucaparib 10 µM, 100% = cells with rucaparib alone); 111% (inactive) in [12] (at 0.000305 µM, OCI-C5x cells, without rucaparib); 99% (active) in experiment [12] (at 0.000305 µM, OCI-P5x cells, with rucaparib 20 µM, 100% = cells with rucaparib alone); 94.2% (active) in experiment [12] (at 0.000305 µM, OCI-P5x cells, without rucaparib); 111% (inactive) in [12] (at 0.00122 µM, OCI-C5x cells, with rucaparib 10 µM, 100% = cells with rucaparib alone); 114% (inactive) in experiment [12] (at 0.00122 µM, OCI-C5x cells, without rucaparib). Also, the viability was 100% (inactive) in experiment [12] (at 0.00122 µM, OCI-P5x cells, with rucaparib 20 µM, 100% = cells with rucaparib alone); 97.1% (active) in experiment [12] (at 0.00122 µM, OCI-P5x cells, without rucaparib); 107% (inactive) in experiment [12] (at 0.00488 µM, OCI-C5x cells, with rucaparib 10 µM, 100% = cells with rucaparib alone); 119% (inactive) in [12] (at 0.00488 µM, OCI-C5x cells, without rucaparib); 108% (inactive) in experiment [12] (at 0.00488 µM, OCI-P5x cells, with rucaparib 20 µM, 100% = cells with rucaparib alone); 99.6% (active) in [12] (at 0.00488 µM, OCI-P5x cells, without rucaparib). Also, the viability in experiment [12] (at 0.0195 µM, OCI-C5x cells, with rucaparib 10 µM, 100% = cells with rucaparib alone) is 114% (inactive); in [12] (at 0.0195 µM, OCI-C5x cells, without rucaparib), 112% (inactive); in experiment [12] (at 0.0195 µM, OCI-P5x cells, with rucaparib 20 µM, 100% = cells with rucaparib alone), 113% (inactive); in [12] (at 0.0195 µM, OCI-P5x cells, without rucaparib), 102% (inactive); in experiment [12] (at 0.0781 µM, OCI-C5x cells, with rucaparib 10 µM, 100% = cells with rucaparib alone), 107% (inactive); in experiment [12] (at 0.0781 µM, OCI-C5x cells, without rucaparib), 111% (inactive). In addition, the viability is 116% (inactive) in experiment [12] (at 0.0781 µM, OCI-P5x cells, with rucaparib 20 µM, 100% = cells with rucaparib alone); 107% (inactive) in experiment [12] (at 0.0781 µM, OCI-P5x cells, without rucaparib); 112% (inactive) in experiment [12] (at 0.313 µM, OCI-C5x cells, with rucaparib 10 µM, 100% = cells with rucaparib alone); 116% (inactive) in experiment [12] (at 0.313 µM, OCI-C5x cells, without rucaparib); 107% (inactive) in experiment [12] (at 0.313 µM, OCI-P5x cells, with rucaparib 20 µM, 100% = cells with rucaparib alone); 109% (inactive) in experiment [12] (at 0.313 µM, OCI-P5x cells, without rucaparib). The viability in [12] (at 1.25 µM, OCI-C5x cells, with rucaparib 10 µM, 100% = cells with rucaparib alone) is 110% (inactive); in experiment [12] (at 1.25 µM, OCI-C5x cells, without rucaparib) it was 115% (inactive); in experiment [12] (at 1.25 µM, OCI-P5x cells, with rucaparib 20 µM, 100% = cells with rucaparib alone), 109% (inactive); in experiment [12] (at 1.25 µM, OCI-P5x cells, without rucaparib), 109% (inactive); in experiment [12] (at 5 µM, OCI-C5x cells, with rucaparib 10 µM, 100% = cells with rucaparib alone), 100% (inactive); in experiment [12] (at 5 µM, OCI-C5x cells, without rucaparib), 125% (inactive). The viability is 116% (inactive) in experiment [12] (at 5 µM, OCI-P5x cells, with rucaparib 20 µM, 100% = cells with rucaparib alone) and 110% (inactive) in experiment [12] (at 5 µM, OCI-P5x cells, without rucaparib).
For the molecule `CC1(C)Cc2c(sc(NC(=S)NC(=O)c3ccccc3)c2C(=O)O)CO1`, the molecule was called inactive in [1], in experiment [2], in [3], in [4], in experiment [5] and in experiment [6]. Moreover, the molecule was classed as inactive in experiment [7] and in experiment [8].
